In all, about 48,000 compounds went through this assay and about 13,000 (27%) showed an effect of 50% or more. The list shows a part of the results.
Test system: Wolbachia pipientis
Experiment: Anti-Wolbachia Cell-Based Screen
Format: functional
Set-up: scale not given: in the data most compounds retested in dose-response had high values
Details: 5 µM

SMILES	Percent Effect [%]
CN(C)C(=O)c1noc2c1CN(C(=O)CCCN1CCCCC1)CC2	-13.23
O=C1[C@H]2CC[C@H](CN(C3CCOCC3)C2)N1Cc1cscn1	-44.85
O=C1CC(c2ccc(F)cc2)c2cnn(C3CCCC3)c2N1 (configuration not stated)	-2.721
COC(=O)C(C)(C)NC(=O)C1CC(=O)N(CC(C)C)C1 (configuration not stated)	100.8
NC(=O)C1CCN(CCc2ccc(NCc3cccnc3)cc2)CC1	-10.11
COc1ccc(C)c2c1N(C(=O)c1cnc(C)s1)CCC2	46.61
COCCNC(=O)C1CN(Cc2cccc(C)n2)Cc2ccnn2C1.O=C(O)C(F)(F)F.O=C(O)C(F)(F)F (configuration not stated)	6.488
CC(C)Cn1cncc1CNC1CCCNC1 (configuration not stated)	2.5
O=C1OCCN1CCN1CCCN(Cc2ccccc2F)CC1	0.37
COc1ccc(-c2noc(CN3CC(n4cccn4)C3)n2)c(OC)c1	7.442
Cc1ccc(N2C[C@H](C)[C@]3(CCN(c4cccnc4)C3=O)C2)nn1.O=C(O)C(F)(F)F.O=C(O)C(F)(F)F	82.56
CCS(=O)(=O)NCCNCc1ccc(Cl)c2cccnc12	1.555
CN(C(=O)CCc1cccs1)C1CCCN(C2Cc3ccccc3C2)C1 (configuration not stated)	-51.14
CCN1CC(COc2ccc(OC)cc2)Oc2ccncc2S1(=O)=O (configuration not stated)	109.7
CCOc1ccc2c(c1)C=C(C(=O)NC(C)Cn1cccn1)CO2 (configuration not stated)	15.57
Cc1ccc(C(=O)N2CCc3ncnc(C)c3CC2)cc1F	4.805
CC(C)NC(=O)CN(C)CC(=O)/N=c1/cc[nH]n1C(C)C1CC1 (configuration not stated)	-11.27
O=C(NCc1cccc(F)c1F)c1cc(CN2CCCC(O)C2)on1 (configuration not stated)	-4.232
Cc1ccc(C)c(OCCN(C)C(=O)C2CCCN2C(N)=O)c1C (configuration not stated)	-6.745
Cl.Cl.O=C(NCc1cncc2c1CCN(Cc1ccc(F)cc1)C2)C1CC1	-3.295
CCc1ccc(S(=O)(=O)N2Cc3c(CN(C)C)nn(C)c3C2)cc1.O=C(O)C(F)(F)F	97.57
CN(C)Cc1nn(C)c2c1CCN(C(=O)c1cccnc1)C2	84.36
Cc1cccc(-c2nnn3c2COC(CNC(=O)N2CCCC2)C3)c1 (configuration not stated)	9.642
O=C(CN1CCNCC1)NCc1ccc2sccc2c1	-21.43
Cc1nc2cc(C(=O)N(CCN(C)C)CCN(C)C)ccc2n1C	-1.95
CNC(=O)C1CCN(c2nc3nc[nH]c(=O)c3s2)CC1	82.12

SMILES	Percent Effect [%]
N#Cc1cccc(N2CCCC(CO)(CCOc3ccccc3)C2)n1 (configuration not stated)	-9.375
O=C(NCC1(O)CCC1)c1c(O)cc(F)cc1F	120.5
CN(CCC#N)C(=O)CN1CCC(c2cc3ccccc3[nH]2)CC1	-2.857
Cc1cc(C)nc(N2C[C@H]3OC(=O)N(CCc4cccc(Cl)c4)[C@H]3C2)n1	-8.827
CN(Cc1n[nH]c(=O)n1Cc1cccs1)S(C)(=O)=O	2.826
O=C(c1ccncc1)N1CCc2[nH]nc(Nc3ccccc3)c2C1	110.2
COCCN1C(=O)[C@H]2CC[C@@H]1CN(C(=O)Cc1ccc(O)c(Cl)c1)C2	12.68
c1cncc(NCCCNC2CCSC2)c1 (configuration not stated)	8.573
Cn1ccnc1CCNS(=O)(=O)c1ccc(Br)cc1	-0.8619
CC1CCN(C(=O)CSCCN2CCOCC2)CC1	94.74
Cl.NCC1CCCCN1C(=O)Cc1cccc(Cl)c1 (configuration not stated)	-19.94
COCCN1C(=O)[C@H]2CC[C@@H]1CN(Cc1nnc(C3CC3)o1)C2	101
Cc1noc(C)c1C(=O)NCC(C)N1CCc2ccccc21 (configuration not stated)	136.7
COC(=O)CNCC1(O)CCCN(Cc2cccc(F)c2F)C1=O (configuration not stated)	2.816
COCc1nc(C(=O)NS(=O)(=O)c2ccc(OC)c(C)c2)cs1	-15.7
COc1ccc(Oc2ncccc2C(N)=O)cc1CN1CCCC1	-15.13
CCC1(c2ccc(NS(=O)(=O)N(C)C)cc2)CCC(=O)NC1=O (configuration not stated)	138.3
O=C(CN1CCOCS1(=O)=O)NCCc1ccc(Cl)cc1	2.599
O=C(NCC1CC1)c1ccc(NC(=O)c2ccco2)cc1	109.6
Cc1ccc(C)c(-c2[nH]c3ccccc3c2C(=O)O)c1	107.7
CNc1cc2c(nn1)CCN(C(=O)c1cc(F)cc(F)c1)C2	8.008
COc1ccc2[nH]cc(C3CCN(CCC(N)=O)CC3)c2c1	-13.9
CN(C(=O)c1cccc(C(=O)NCC(F)(F)F)c1)c1ccccc1	-5.375
Cc1cnn(CC2CN(CC(=O)N(C)Cc3ccsc3)CCO2)c1 (configuration not stated)	117
COCCS(=O)(=O)N(Cc1ccsc1)c1ccccc1	-9.25
CC(C)N(C)Cc1nnc2n1CCCN(S(=O)(=O)C1CC1)C2.O=C(O)C(F)(F)F	-4.148

SMILES	Percent Effect [%]
NC(=O)NC(=O)CCn1ccc(-c2ccc(F)cc2)n1	-9.81
CCN1CCNC(=O)C12CCN(S(=O)(=O)c1ccc(F)cc1)CC2	-6
COc1ccc2c(c1)CN(CC1CC1)C(=O)CCN2CC(C)(C)O	98.75
NCCc1c(-c2ccccc2)[nH][nH]c1=O.O=C(O)C(=O)O	104.8
Cc1cccn2c(NC(C)(C)C)c(C3CCN(C(=O)C4CC4)CC3)nc12	138
O=C(c1cncc(F)c1)N1CCC(c2ncc[nH]2)CC1	103.6
CNC(=O)[C@H]1C[C@@H]2CN(S(=O)(=O)c3cccc(C)c3)C[C@@H]2N1C.O=C(O)C(F)(F)F	-8.978
CN(C)Cc1cnc2n1CCN(C(=O)Cc1ccsc1)CC2.O=C(O)C(F)(F)F	-7.652
CNC(=O)[C@@H]1C[C@@H](N)CN1Cc1ccc2cccc(OC)c2n1	-0.1513
Cn1cc(-c2csc(CN3CCOCC3)n2)cn1	-11.66
O=C(O)C(F)(F)F.O=S(=O)(c1cccs1)N1CCCn2cnc(CN3CCCC3)c2C1	-2.227
CCCc1cc(C(=O)N2CCOC(c3nc(-c4cccs4)no3)C2)no1 (configuration not stated)	6.079
CCSc1ccccc1C(=O)NCCN1CCC(c2cccs2)CC1	153.4
CC(=O)N[C@@H]1CN(c2nc(C(N)=O)cs2)C[C@H]1c1ccc(C)o1	3.94
Cn1ccnc1C(=O)N[C@@H]1CN(Cc2cccs2)[C@@H]2CCCO[C@@H]21.O=C(O)C(F)(F)F	-0.1124
CNS(=O)(=O)c1cc(C(=O)NC2COc3ccccc32)cc(C)c1C (configuration not stated)	105.8
CN(Cc1ncc(-c2ccccc2)o1)CC1CCCN1c1cccnn1 (configuration not stated)	1.26
Cc1cccc(O[C@H]2COCCN(Cc3sc(C)nc3C)C2)n1	12.2
COc1cc(CNC(=O)NCCCF)cc(Br)c1OC	-2.867
CCc1ncc2c(n1)CN(CCCOc1ccc(C#N)cc1)CC2	-6.685
O=C1O[C@@H]2CN(Cc3ccccn3)C[C@@H]2N1CCCc1ccc(F)cc1	2.234
CCc1noc(CN(CC(=O)N2CCCCC2)c2cccc(C)c2)n1	13.21
CCc1ccc(CN2CCC3(CCCN(C(=O)N(C)C)C3)C2)o1 (configuration not stated)	2.362
CCN(Cc1noc(C2CCC2)n1)C(=O)CCc1cc2n(n1)CCNC2	-16.19
N#CCCCn1cnc2c(F)cc(Br)cc2c1=O	100.3
CC(C)N(C)CCCNC(=O)c1cnn(C(C)(C)C)c1C(F)(F)F	5.452

SMILES	Percent Effect [%]
Cc1noc(C(C)N2CCC(c3nc4ccccc4[nH]3)CC2)n1 (configuration not stated)	-1.749
CN(C)c1cccc(C(=O)N2CCCC2c2ncc3c(n2)CCNC3)c1.Cl (configuration not stated)	118.3
CCc1c(C(=O)O)nnn1-c1cccc(C)c1C	95.29
COCC(c1cccc(C(F)(F)F)c1)N(C)C(=O)c1ccncc1 (configuration not stated)	-9.987
CN1CCC2(CC1)CCN(C(=O)c1onc3ccccc13)C2	92.75
Cc1cc(C(=O)N2CCc3[nH]nc(-c4ccc5c(c4)OCO5)c3C2)no1	-8.548
CO[C@H]1C[C@@H](O)C12CCN(Cc1nc(C(F)(F)F)no1)CC2	107.1
CCn1nc(C)c2nnn(CC(=O)Nc3c(C)cccc3C)c(=O)c21	15.34
NC(=O)[C@@H]1Cc2ccccc2CN1CCC(=O)N1CCOCC1	8.62
O=C(O)c1csc(S(=O)(=O)N2CCN(Cc3ccc(Cl)cc3)CC2)c1	3.67
O=C(CNc1nc(C2CC2)ns1)N1CCc2sccc2C1	-3.427
CCC(C)N1Cc2c(C(=O)N3CCCC3)nn(C)c2C1.O=C(O)C(F)(F)F (configuration not stated)	4.311
COCCN1CC2(CCCN(C(=O)NCc3ccccc3)C2)CCC1=O (configuration not stated)	-41.75
Cc1cc(Cc2ccc(F)cc2)cc(C2CCCNC2)n1 (configuration not stated)	73.78
CCS(=O)(=O)N1CCc2c(CN(C)Cc3ccco3)cncc2C1.Cl.Cl	0.2646
CC(C)C(C)NC(=O)c1cccn1Cc1cccnc1 (configuration not stated)	-0.09991
COc1ccc(C2CCCCCN2Cc2cn(C)nc2C)cc1 (configuration not stated)	97.09
O=C(O)C(F)(F)F.O=S(=O)(NC[C@]12COC[C@H]1CN(c1ncc(F)cn1)C2)C1CC1	7.707
Cl.Cn1nc(C2CCN(C(=O)Cc3cccc(F)c3)CC2)c2cccnc21	-4.432
Cc1ccc(NCc2ccc(C#N)cc2)cc1-n1cnnn1	10.93
NC(=O)CCOc1nc(-c2ccccc2Cl)no1	-3.331
COc1cccc(CNC(=O)N2CCN3CCNC(=O)C3C2)c1 (configuration not stated)	-4.227
COc1c(C2CCCN2c2ncnc3ccsc23)c(C)nn1C (configuration not stated)	5.005
N#Cc1cccc(S(=O)(=O)NC(=O)COc2ccc3c(c2)CCC3)c1	-8.201

Reference: ChEMBL document CHEMBL3988442, “University of Dundee, Small-Polar-MMV Screening Library” (2021)
